Only a sample is shown.
CYP2C19 activ: cytochrome P450 2C19 (human) activation | P33261 | 96,000 tested, under 10 active | recombinant CYP2C19, luciferin-H EGE luminescence; hits give high values; 0 = fully inhibited enzyme, 1 = untreated enzyme | activation factor at 5 µM | AID 1025;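 active means activation factor of at least 2 at 5 µM in the primary screen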;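 further: 0 = wells with 2.5 mM tranylcypromine and 1 = vehicle-only wells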
Target sequence (P33261 whole entry, looked up): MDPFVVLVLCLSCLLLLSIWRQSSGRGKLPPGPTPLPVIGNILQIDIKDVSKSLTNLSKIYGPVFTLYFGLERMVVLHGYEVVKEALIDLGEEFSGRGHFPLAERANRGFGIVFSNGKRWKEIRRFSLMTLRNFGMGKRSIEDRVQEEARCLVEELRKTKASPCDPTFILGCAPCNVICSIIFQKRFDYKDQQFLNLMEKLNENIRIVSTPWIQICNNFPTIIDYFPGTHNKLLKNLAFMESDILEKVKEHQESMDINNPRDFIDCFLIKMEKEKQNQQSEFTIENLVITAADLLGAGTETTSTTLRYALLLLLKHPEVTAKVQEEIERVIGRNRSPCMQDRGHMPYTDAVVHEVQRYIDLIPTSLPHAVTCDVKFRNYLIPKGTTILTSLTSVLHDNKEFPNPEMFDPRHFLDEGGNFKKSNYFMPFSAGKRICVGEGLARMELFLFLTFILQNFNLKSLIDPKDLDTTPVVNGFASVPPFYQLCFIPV
CYP2C19 inh: blocks human cytochrome P450 2C19. P33261. CYP2C19 Supersomes, luciferin-H EGE luminescence, 30 min. inhibition, % at 5 µM. 96,000 tested, 21% active;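 active means CYP2C19 inhibition above a set limit at 5 µM in the primary screen, cut at about 50% in these data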;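 further: plate controls were negative control wells for no effect and 2.5 mM tranylcypromine positive control for full effect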
CYP2C9 act: activators of human CYP2C9; 96,000 tested, 1.4% active; activation factor at 5 µM; recombinant CYP2C9, luciferin-H conversion, luminescence; hits give high values; factor 1 = untreated enzyme, 0 = blocked; P11712; AID 1024;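 active means activation factor of 2 or more for CYP2C9 at a 5 µM dose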;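 further: 0 = sulfaphenazole-blocked wells and 1 = vehicle-only wells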
CYP2C9 inh: inhibitors of human CYP2C9 | 96,000 tested, 20% active | CYP2C9 Supersomes, luciferin-H conversion, luminescence | inhibition, % at 5 µM | AID 777 | P11712;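 active means blocking of liver enzyme CYP2C9 beyond about 50% at 5 µM, limit read from the data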
* = called active by the depositor.

How did Nc1c(-c2cccc(Cl)c2)cnn1-c1cccc(C(F)(F)F)c1 do in these assays?
CYP2C19 activ: 0.8; CYP2C19 inh: 23.5; CYP2C9 act: 1.3; CYP2C9 inh: -25.4

Results for COc1cccc(N2CCN(CC(=O)c3c[nH]c4ccc(OC)cc34)CC2C)c1 (stereo not drawn) ?
CYP2C19 activ: 0.7; CYP2C19 inh: 29.4; CYP2C9 act: 0.5; CYP2C9 inh: 50.1*

Results for Cc1ccccc1C(=O)N1CCCN(C(=O)c2ccccc2C)CC1 ?
CYP2C19 activ: 0.4; CYP2C19 inh: 58.1*; CYP2C9 act: 1; CYP2C9 inh: 3.6

Results for COc1cc(OC)cc(-c2nnc(SCC(=O)NCc3cccs3)o2)c1 ?
CYP2C19 activ: 0.1; CYP2C19 inh: 88.8*; CYP2C9 act: 0.8; CYP2C9 inh: 19.8

Results for COc1cccc(NS(=O)(=O)c2nc3nc(C)cc(C)n3n2)c1 ?
CYP2C19 activ: 1; CYP2C19 inh: -4.1; CYP2C9 act: 1.1; CYP2C9 inh: -7.3

Results for Cc1c(NC(=O)C(C)NCC2CCCO2)c(=O)n(-c2ccccc2)n1C (stereo not drawn) ?
CYP2C19 activ: 1; CYP2C19 inh: 4.2; CYP2C9 act: 1.1; CYP2C9 inh: -6.6

What do the screens show for `Cc1ccccc1NC(=O)C1CCC(C)(C(=O)O)C1(C)C` (stereo not drawn)?
CYP2C19 activ: 1.2; CYP2C19 inh: -23.2; CYP2C9 act: 1.2; CYP2C9 inh: -19.7

Results for CCN1CCc2c(sc(N)c2C#N)C1 ?
CYP2C19 activ: 1; CYP2C19 inh: 0.1; CYP2C9 act: 1; CYP2C9 inh: 4.8

Results for CCCOc1cccc(C2/C(=C(/O)c3ccncc3)C(=O)C(=O)N2CCCN(C)C)c1 (stereo not drawn) ?
CYP2C19 activ: 0.9; CYP2C19 inh: 7.1; CYP2C9 act: 1.1; CYP2C9 inh: -6.3

Results for COc1ccc(CC(=O)Nc2ccc(-c3noc(-c4ccccc4OC)n3)cc2)cc1 ?
CYP2C19 activ: 0.6; CYP2C19 inh: 41.0; CYP2C9 act: 1.2; CYP2C9 inh: -19.8

Results for Cc1ccc(CNC(=O)C(NS(=O)(=O)c2cccs2)C(C)C)cc1 (stereo not drawn) ?
CYP2C19 activ: 0.1; CYP2C19 inh: 85.4*; CYP2C9 act: 0.5; CYP2C9 inh: 52.3*

How did CCNS(=O)(=O)c1ccc(S(=O)(=O)N(Cc2ccccn2)C2CCCCC2)cc1 do in these assays?
CYP2C19 activ: 0.8; CYP2C19 inh: 22.1; CYP2C9 act: 1.3; CYP2C9 inh: -31.2

Results for [O-]C1=N/[N+](=C/c2ccc(Cl)c(Cl)c2)CC1 ?
CYP2C19 activ: 1.1; CYP2C19 inh: -13.8; CYP2C9 act: 1; CYP2C9 inh: 0.3

How did O=C(COC(=O)C1CCC1)NCc1ccccc1Cl do in these assays?
CYP2C19 activ: 0.1; CYP2C19 inh: 87.9*; CYP2C9 act: 0.7; CYP2C9 inh: 29.7

Results for O=C(Cc1csc(Nc2nc(=S)[nH]c3ccccc23)n1)NCc1ccccc1Cl ?
CYP2C19 activ: 0.7; CYP2C19 inh: 34.8; CYP2C9 act: 0.2; CYP2C9 inh: 82.6*

How did COC(=O)c1oc2ccc(Cl)cc2c1N do in these assays?
CYP2C19 activ: 0.7; CYP2C19 inh: 33.7; CYP2C9 act: 0.9; CYP2C9 inh: 13.1

Results for CCOC(=O)c1nnn(CC(=O)Nc2cc(F)ccc2F)c1C(=O)OCC ?
CYP2C19 activ: 0.3; CYP2C19 inh: 68.2*; CYP2C9 act: 0.6; CYP2C9 inh: 43.6

How did CCOc1ccc2nc(NC(=O)c3cnccn3)sc2c1 do in these assays?
CYP2C19 activ: 1.1; CYP2C19 inh: -8.2; CYP2C9 act: 1.1; CYP2C9 inh: -10.1

What do the screens show for `N#Cc1c(N)sc(=S)c2c1CCN(Cc1ccccc1)C2`?
CYP2C19 activ: 0.3; CYP2C19 inh: 74.3*; CYP2C9 act: 0.3; CYP2C9 inh: 69.0*

Results for Cc1ccc(CNC(=O)c2ccccc2NC(=O)CSc2nnnn2C)cc1 ?
CYP2C19 activ: 0.9; CYP2C19 inh: 6.0; CYP2C9 act: 0.9; CYP2C9 inh: 6.3

How did O=C(O)CSc1nnc(-c2cccnc2)n1Cc1ccccc1 do in these assays?
CYP2C19 activ: 1.1; CYP2C19 inh: -8.9; CYP2C9 act: 1.1; CYP2C9 inh: -6.0

How did O=C(CSc1ncccc1-c1nc2ccccc2[nH]1)N1CCN(c2ccccc2F)CC1 do in these assays?
CYP2C19 activ: 0.9; CYP2C19 inh: 10.7; CYP2C9 act: 0.8; CYP2C9 inh: 19.2
